Assay [1] can be described thus: Nuclear factor erythroid 2-related factor 2/antioxidant responsive element (Nrf2/ARE) small molecule agonists: qHTS cell viability counter screen in human keratinocytes (AID 1919968; active means well fitted curve in the direction sought with a large enough effect in the repeat runs; an effect the other way counts as inactive or inconclusive; further: nearly all actives have a fitted effect of over 55% in size). The procedure, abridged: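 Cytotoxicity was multiplexed with the Nrf2/ARE luciferase assay in the same wells. Stably transfected HaCaT keratinocytes were treated with test compounds for 23 h at 37 C. Cell viability was then measured by CellTiter-Fluor fluorescence.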
(In general: Quantitative high-throughput screening tests each substance at several concentrations.)

Assay [2] in a line: Nuclear factor erythroid 2-related factor 2/antioxidant responsive element (Nrf2/ARE) small molecule agonists: luciferase reporter gene qHTS assay in human keratinocytes (AID 1919969). Further: nearly all actives have a fitted effect of over 35% in size. On the technique in general: A reporter such as luciferase makes a cellular process visible.
In assay [3] the target is Gonadotropin-releasing hormone receptor (Homo sapiens) (UniProt P30968). Description: Human gonadotropin-releasing hormone receptor (GnRHR) small molecule agonists, calcium flux assay in GnRHR-HEK293 cells (AID 1920063). Further: nearly all actives have a fitted effect of over 35% in size. The gist of the method: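 Agonist activity was measured as intracellular calcium flux in HEK293 cells engineered to stably express human GnRHR. After dye loading for 1 hour at 37 C, compounds in DMSO were added and fluorescence was followed for 3 minutes.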
A general note: Calcium flux is commonly read through the fluorescence of an indicator in the cells.

Assay [4] has as its target KiSS-1 receptor (Homo sapiens) (UniProt Q969F8). Description: Human kisspeptin (KISS1R) small molecule agonists, calcium flux assay in KISS1R-HEK293 cells (AID 1920064; active means well fitted curve in the direction sought with a large enough effect in the repeat runs; an effect the other way counts as inactive or inconclusive). The procedure, abridged:
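Agonist activity is monitored as intracellular calcium rise in engineered HEK293 cells carrying human KISS1R. Cells are dye-loaded for 1 h at 37 C before compound addition, and fluorescence is recorded for 3 min.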

A short description of assay [5]: G protein-coupled receptor (GPCR) small molecule agonists, calcium flux assay: HEK293 wild type cell line counter screen (AID 1920065). The gist of the method: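 Seed cells, incubate 18 h (37 C, 5% CO2); add calcium dye, 1 h at 37 C; pin-transfer compounds, ATP control or DMSO; read fluorescence 480/540 nm each second for 3 min.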
Assay [6] can be described thus: p53 small molecule agonists, cell-based qHTS assay with human liver microsomes: qHTS cell viability counter screen (AID 1963579). Further: nearly all actives have a fitted effect of over 45% in size. The procedure, abridged:
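Viability of p53RE-bla cells is measured as CellTiter-Glo luminescence following a 16 h, 37 C incubation with compound, liver microsomes from human donors and NADPH.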

A short description of assay [7]: p53 small molecule agonists, cell-based qHTS assay with rat liver microsomes: qHTS cell viability counter screen (AID 1963580). Further: nearly all actives have a fitted effect of over 45% in size. The gist of the method: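 Luminescent ATP readout (CellTiter-Glo, 30 min at room temperature) reports viability of p53RE-bla HCT-116 cells after 16 h at 37 C with test compounds under metabolic activation by rat liver microsomes and NADPH at 0.5 mg/mL final each.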

The nature of assay [8]: p53 small molecule agonists, cell-based qHTS assay: qHTS cell viability counter screen (AID 1963581). Further: nearly all actives have a fitted effect of over 45% in size. The gist of the method: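 Viability was counter-screened in parallel with the p53 agonist reporter by measuring intracellular ATP luminescence in the same HCT-116 p53RE-bla wells after 16 h compound treatment at 37 C.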
Assay [9] can be described thus: p53 small molecule agonists, cell-based qHTS assay (AID 1963582; active means well fitted activation curve with a large enough effect in the signal ratio in the repeat runs, not every such curve was filed as active; the % refers to the signal ratio). The gist of the method:
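Cells carrying a p53-responsive bla reporter are treated with test compounds for 16 h at 37 C; beta-lactamase activity is then detected with LiveBLAzer B/G FRET substrate after 2 h at room temperature.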

In assay [10] the target is 5-hydroxytryptamine receptor 2A (Homo sapiens) (UniProt P28223). Description: 5-hydroxytryptamine receptor 2A (HTR2A) small molecule antagonists, cell-based qHTS assay (AID 1963586). Further: nearly all actives have a fitted effect of over 45% in size. The gist of the method: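 CHO cells stably expressing human HTR2A were plated for 18 h at 37 C, then loaded with calcium dye for 1 h. Compounds were preincubated 5 min at room temperature before DOI (4 nM solution) was added. Kinetic fluorescence was read for 3 min.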

The target is the same in assay [11]. Put plainly: 5-hydroxytryptamine receptor 2A (HTR2A) small molecule agonists, cell-based qHTS assay (AID 1963587). Further: nearly all actives have a fitted effect of over 30% in size. The procedure, abridged: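 HTR2A-CHO cells, plated 18 h at 37 C/5% CO2, dye-loaded 1 h at 37 C; compounds in DMSO added by pin tool (agonist mode). Intracellular calcium flux read as kinetic fluorescence on FDSS over 2 min at 1 s intervals.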
The target of assay [12] is Muscarinic acetylcholine receptor M1 (Homo sapiens) (UniProt P11229). Description: Cholinergic receptor muscarinic 1 (CHRM1) small molecule antagonists, cell-based qHTS assay (AID 1963588). Further: nearly all actives have a fitted effect of over 40% in size. The procedure, abridged:
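Compounds were tested at 15 concentrations in three independent runs. Dye-loaded CHRM1-CHO cells were exposed 5 min at room temperature before stimulation by acetylcholine added at 50nM. Intracellular calcium was read kinetically on FDSS for 3 min.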

Assay [13] addresses Beta-2 adrenergic receptor (Homo sapiens) (UniProt P07550). Description: Adrenergic beta2 receptor (ADRB2) small molecule antagonists, cell-based qHTS assay (AID 1963592). Further: nearly all actives have a fitted effect of over 50% in size. Further: potency means the concentration at half of the fitted maximal effect. The gist of the method: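 Assay format: CHO-ADRB2 cells, 18-20hr seeding at 37C/5% CO2, then compound plus 1nM isoproterenol agonist mix for 0.5hr RT. Homogeneous time-resolved fluorescence cAMP detection after 1hr, expressed as 665/615 nm ratio.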

Assay [14] concerns the target D(2) dopamine receptor (Homo sapiens) (UniProt P14416). Put plainly: Dopamine D2 receptor (DRD2) small molecule antagonists, cell-based qHTS assay (AID 1963595; active means well fitted inhibition curve with a large enough effect in the signal ratio in the repeat runs, with a control signal flat; the % refers to the signal ratio). The procedure, abridged:
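Cells were plated and grown for 24 h at 37 °C. Ro20-1724 (0.1 mM final) went in first, then compound for 10 min. NKH477 (200 nM) with quinpirole (12 nM) followed for 30 min at RT, then HTRF detection reagents for 1 h.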

In assay [15] the target is Muscarinic acetylcholine receptor M1 (Homo sapiens) (UniProt P11229). Put plainly: Cholinergic receptor muscarinic 1 (CHRM1) small molecule agonists, cell-based qHTS assay (AID 1963589). Further: nearly all actives have a fitted effect of over 35% in size. The procedure, abridged: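 Cells were plated and incubated 18 h at 37 C/5% CO2, loaded with calcium dye for 1 h at 37 C, then treated with compounds in DMSO. Fluorescence was recorded kinetically at 1 sec intervals.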

Assay [16] in a line: cAMP Responsive Elements (CRE) small molecule agonists, cell-based qHTS assay (AID 1963590). The gist of the method: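 Cells carrying a CRE-driven beta-lactamase reporter (HEK 293T) are seeded, incubated overnight (18 h), and treated with test compounds for 3 h at 37 C; reporter activity is then detected with a FRET substrate after 2 h at room temperature.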
Assay [17] can be described thus: cAMP Responsive Elements (CRE) small molecule antagonists, cell-based qHTS assay (AID 1963591; active means well fitted inhibition curve with a large enough effect in the signal ratio in the repeat runs, not every such curve was filed as active; the % refers to the signal ratio). The procedure, abridged: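 Cells (CRE-bla HEK 293T, DMEM with 10% dialyzed FBS and 25 mM HEPES) are seeded and incubated 18 h. Compounds are added with NKH477 agonist at 0.25 uM final for 3 h, then FRET substrate for 2 h.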
The target of assay [18] is Beta-2 adrenergic receptor (Homo sapiens) (UniProt P07550). Description: Adrenergic beta2 receptor (ADRB2) small molecule agonists, cell-based qHTS assay (AID 1963593).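 Further: CHO cells stably overexpressing human ADRB2.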 The procedure, abridged: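 CHO cells stably over-expressing ADRB2 were plated overnight at 37C, then dosed with compounds plus a stimulation mix containing 100uM IBMX and 25uM Ro-20-1724 for 0.5hr at room temperature. cAMP was measured by HTRF competition, 1hr.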

Assay [19] addresses D(2) dopamine receptor (Homo sapiens) (UniProt P14416). Description: Dopamine D2 receptor (DRD2) small molecule agonists, cell-based qHTS assay (AID 1963594). Further: nearly all actives have a fitted effect of over 35% in size. The gist of the method:
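HEK293 cells stably expressing DRD2 were cultured 24 h at 37 C, then given Ro20-1724 (0.1 mM final) and compounds for 10 min at room temperature. NKH477 (200nM) was then added for 30 min. cAMP was read by HTRF.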

Molecules are shown by their SMILES. Unmarked numbers belong to inactive results. Records with an inconclusive call do not appear. Activity calls are given as the source filed them. Unless noted, the call rests on the fitted dose curve.

Muscarinic acetylcholine receptor M1 (Homo sapiens), sequence (P11229 whole entry, looked up): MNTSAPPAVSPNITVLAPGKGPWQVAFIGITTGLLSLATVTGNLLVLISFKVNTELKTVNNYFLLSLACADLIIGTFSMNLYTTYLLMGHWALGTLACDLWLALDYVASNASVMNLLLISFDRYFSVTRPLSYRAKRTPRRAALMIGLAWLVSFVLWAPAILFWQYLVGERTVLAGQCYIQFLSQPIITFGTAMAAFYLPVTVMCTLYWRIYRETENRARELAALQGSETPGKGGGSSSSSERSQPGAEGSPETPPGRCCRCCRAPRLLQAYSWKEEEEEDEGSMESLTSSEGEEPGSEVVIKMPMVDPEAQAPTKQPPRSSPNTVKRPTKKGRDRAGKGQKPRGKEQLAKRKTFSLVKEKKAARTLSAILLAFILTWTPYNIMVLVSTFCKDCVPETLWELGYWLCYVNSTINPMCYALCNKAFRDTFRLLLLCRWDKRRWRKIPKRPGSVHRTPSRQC
5-hydroxytryptamine receptor 2A (Homo sapiens), sequence (P28223 whole entry, looked up): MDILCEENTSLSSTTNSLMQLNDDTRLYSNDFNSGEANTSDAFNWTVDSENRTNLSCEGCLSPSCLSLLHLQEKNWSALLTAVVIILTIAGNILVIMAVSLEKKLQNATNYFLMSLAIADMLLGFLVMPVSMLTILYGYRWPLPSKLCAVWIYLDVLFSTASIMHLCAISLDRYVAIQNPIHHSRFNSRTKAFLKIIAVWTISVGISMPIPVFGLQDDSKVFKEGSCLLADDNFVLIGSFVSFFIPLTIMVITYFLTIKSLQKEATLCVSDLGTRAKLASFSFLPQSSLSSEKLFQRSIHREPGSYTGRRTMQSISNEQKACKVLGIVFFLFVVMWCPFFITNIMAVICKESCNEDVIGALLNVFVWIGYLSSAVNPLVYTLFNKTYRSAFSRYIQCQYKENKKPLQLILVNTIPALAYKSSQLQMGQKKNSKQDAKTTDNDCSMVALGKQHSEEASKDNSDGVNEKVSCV
KiSS-1 receptor (Homo sapiens), sequence (Q969F8 whole entry, looked up): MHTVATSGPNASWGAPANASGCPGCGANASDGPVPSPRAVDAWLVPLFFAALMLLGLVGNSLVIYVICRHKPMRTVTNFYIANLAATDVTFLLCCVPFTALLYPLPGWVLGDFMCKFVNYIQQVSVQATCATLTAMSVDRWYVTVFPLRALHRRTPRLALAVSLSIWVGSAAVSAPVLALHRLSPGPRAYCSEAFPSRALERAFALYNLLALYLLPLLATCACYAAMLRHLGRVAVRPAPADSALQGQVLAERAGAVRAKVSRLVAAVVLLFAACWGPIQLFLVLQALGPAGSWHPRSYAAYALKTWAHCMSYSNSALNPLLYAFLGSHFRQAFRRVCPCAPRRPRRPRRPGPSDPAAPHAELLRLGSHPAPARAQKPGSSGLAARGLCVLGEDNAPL
D(2) dopamine receptor (Homo sapiens), sequence (P14416 whole entry, looked up): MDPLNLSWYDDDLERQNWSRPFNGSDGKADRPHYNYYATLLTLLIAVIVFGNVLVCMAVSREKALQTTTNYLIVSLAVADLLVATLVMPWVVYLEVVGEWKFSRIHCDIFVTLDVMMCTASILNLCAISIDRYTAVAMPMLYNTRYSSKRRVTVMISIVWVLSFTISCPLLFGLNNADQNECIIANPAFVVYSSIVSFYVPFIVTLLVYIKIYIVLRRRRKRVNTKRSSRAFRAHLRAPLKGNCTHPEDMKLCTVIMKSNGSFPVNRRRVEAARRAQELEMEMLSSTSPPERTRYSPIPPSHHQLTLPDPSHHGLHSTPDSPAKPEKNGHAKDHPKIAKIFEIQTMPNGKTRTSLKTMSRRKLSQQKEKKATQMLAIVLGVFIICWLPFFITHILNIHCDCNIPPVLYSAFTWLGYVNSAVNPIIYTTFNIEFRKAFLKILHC
Beta-2 adrenergic receptor (Homo sapiens), sequence (P07550 whole entry, looked up): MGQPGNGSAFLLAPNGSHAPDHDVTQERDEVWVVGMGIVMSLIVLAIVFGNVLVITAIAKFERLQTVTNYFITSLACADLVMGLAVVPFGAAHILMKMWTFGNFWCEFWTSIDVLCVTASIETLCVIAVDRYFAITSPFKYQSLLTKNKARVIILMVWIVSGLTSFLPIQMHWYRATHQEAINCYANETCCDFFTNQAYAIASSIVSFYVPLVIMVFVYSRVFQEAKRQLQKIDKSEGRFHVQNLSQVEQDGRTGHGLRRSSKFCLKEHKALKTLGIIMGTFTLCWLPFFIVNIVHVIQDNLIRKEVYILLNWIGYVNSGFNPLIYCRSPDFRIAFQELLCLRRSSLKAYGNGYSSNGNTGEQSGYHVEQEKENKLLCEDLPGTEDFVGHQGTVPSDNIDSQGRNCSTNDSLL
Gonadotropin-releasing hormone receptor (Homo sapiens), sequence (P30968 whole entry, looked up): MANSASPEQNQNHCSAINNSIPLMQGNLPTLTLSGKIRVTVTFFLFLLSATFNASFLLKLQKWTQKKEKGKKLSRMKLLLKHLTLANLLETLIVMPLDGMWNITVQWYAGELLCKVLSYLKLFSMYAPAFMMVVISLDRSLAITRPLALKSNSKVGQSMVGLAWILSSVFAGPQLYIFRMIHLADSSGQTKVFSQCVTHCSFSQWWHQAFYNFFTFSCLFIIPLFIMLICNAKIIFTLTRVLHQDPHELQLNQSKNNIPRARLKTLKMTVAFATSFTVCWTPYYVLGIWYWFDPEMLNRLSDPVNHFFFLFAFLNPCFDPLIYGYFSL

As to `CC1CC(=O)NN=C1c1ccc(NCC(C)(C)NCC(O)COc2cc(Cl)ccc2C#N)cc1` (configuration not stated), the Potency entry in assay [1], in assay [2], in assay [3], in assay [4], in assay [5] and in assay [6] was “inactive” each time. The Potency entry in assay [7], in assay [8], in assay [9], in [10], in assay [11] and in assay [12] was “inactive” in each case. The Potency entry in [14] is “inactive”. Moreover, in assay [13], the Potency is 5.31 µM (active).
For `c1ccc2c(c1)CCCC2C1=NCCN1` (configuration not stated), the Potency entry in [1], in [2], in assay [3], in [4], in assay [5] and in [6] was “inactive” each time. Moreover, the Potency result in [7], in assay [8], in assay [10], in [11], in [12] and in assay [15] was “inactive” each time. The Potency entry in [16], in assay [17], in assay [13], in assay [18] and in assay [19] was “inactive” throughout.
With `CCCCC(CC)C(=O)OCCOCCOCCOCCOC(=O)C(CC)CCCC` (configuration not stated), the Potency entry in assay [1], in assay [2], in assay [3], in [4], in assay [5] and in assay [6] was “inactive” in each case. Moreover, the Potency entry in assay [7], in [8], in [10], in assay [11], in assay [12] and in assay [15] was “inactive” in each case. In addition, the Potency result in [16], in [17], in assay [13], in [18], in [19] and in assay [14] was “inactive” throughout.
`CC(=O)CCC1=C(C)CCCC1(C)C`: the Potency entry in [1], in assay [2], in assay [3], in [4], in assay [5] and in [6] was “inactive” in each case. For the same compound, the Potency result in assay [7], in assay [8], in assay [10], in assay [11], in assay [12] and in [15] was “inactive” throughout. Further, the Potency entry in assay [16], in assay [17], in assay [13], in assay [18], in assay [19] and in [14] was “inactive” throughout.
`Nc1cc(Cl)cc(S(=O)(=O)O)c1O`: the Potency result in assay [1], in assay [2], in assay [3], in assay [4], in assay [5] and in assay [6] was “inactive” each time. Also, the Potency result in [7], in assay [8], in [10], in assay [11], in [12] and in [15] was “inactive” throughout. In addition, the Potency entry in [16], in [17], in assay [13] and in assay [19] was “inactive” in each case.
Turning to `CCOC(=O)C(F)(F)F`, the Potency entry in [1], in [2], in assay [3], in assay [4], in assay [5] and in assay [6] was “inactive” each time. The Potency entry in assay [7], in assay [8], in assay [10], in [11], in assay [12] and in [15] was “inactive” throughout. Moreover, the Potency entry in assay [16], in assay [17], in assay [13], in [18] and in [14] was “inactive” each time.
Regarding `COc1ccc(OC)c(Cl)c1`, the Potency result in [1], in assay [2], in assay [3], in assay [4], in assay [5] and in [6] was “inactive” in each case. The Potency result in assay [7], in assay [8], in [10], in assay [11], in [12] and in assay [15] was “inactive” in each case. For the same compound, the Potency entry in [16], in assay [17], in assay [13], in assay [18] and in assay [14] was “inactive” in each case.

The values above are taken from PubChem BioAssay (Tox21).
